Laboratory results from PubChem BioAssay (NCI).
This is part of a sample that, as a whole, favours compounds with a hit. Of some 83,000 tested, about 20% had one in any assay.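 How to read the values: 0–100, growth inhibition (40 = 60% inhibited); 0, no net growth; -100 to 0, cell death (-40 = 40% of starting cells died; -100 = all dead).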 A number with no mark means an inactive call. Activity calls are given as the source filed them. The calls were made as follows: active = growth percent below 10; inactive = the rest.

Tested on: MALME-3M melanoma
Assay: NCI-60 one-dose screen, 48 h (100 = growth as untreated, 0 = no growth, -100 = all killed)
Settings: 10 µM

| SMILES | growth |
| --- | --- |
| CC(C)N(CCOc1cccc(-c2nc3sccn3c2-c2ccnc(S(C)(=O)=O)n2)c1)C(C)C | 91.3% |
| O=C(CSc1nnc(-c2ccc(Cl)cc2)o1)Nc1ccc(C(=O)/C=C/c2ccc(Cl)cc2)cc1 | 114% |
| CC[C@@H](C(=O)[C@@H](C)[C@@H](O)[C@H](C)[C@@H]1O[C@@H]([C@@H](CC)C(=O)N(CC)CC)CC[C@@H]1C)C1O[C@]2(C=CC(=O)[C@]3(CC[C@@](C)([C@H]4CC[C@](O)(CC)[C@H](C)O4)O3)O2)[C@H](C)C[C@@H]1C (stereo not given in full) | -27.3% (active) |
| COc1ccc(-c2onc(N)c2-c2cc(OC)c3c(c2)OCO3)cc1 | 29.5% |
| CCN(CC)CCOc1cccc2c1C(=O)c1cccc(OCCN(CC)CC)c1C2=O | 52% |
| COc1cc(/C=C/c2cc(/C=C/c3ccc(O)c(OC)c3)n(C(=O)Nc3ccc(C)cc3)n2)ccc1O | 17.3% |
| CCOC(=O)c1cc(C(=O)c2ccc(F)cc2F)n2ccccc12 | 120% |
| COc1cc2c(cc1NC(=O)C(Cl)Cl)-c1ccc(NC(=O)C(Cl)Cl)cc1C2 | 115% |
| COc1ccc(-c2cc(-c3ccccc3)nc(SCCCC(=O)NO)n2)cc1 | -9.2% (active) |
| O=S(=O)(Oc1ccc(-c2ccc3sccc3c2)cc1)c1ccc(F)cc1 | 106% |
| COc1cc(-c2nn(-c3ccc(NC(=O)NCCCNC(=O)c4ccccc4)cc3)cc2-c2ccncc2)ccc1Cl | 47.3% |
| CN(C)CCCOc1ccc(OCCCN(C)C)c2c1C(=O)c1ccccc1C2=O | -43% (active) |
| COc1cccc(C2C(C#N)=C(N)Oc3cc(N)ccc32)c1 (stereo not given) | 51.9% |
| COc1cc(/C=C/c2cc(/C=C/c3ccc(O)c(OC)c3)[nH]c(=O)n2)ccc1O | 53.6% |
| COc1ccc2nc(-c3ccc(Cl)cc3)cc(-c3nnc(SC/C(=N\O)c4ccccc4)n3-c3ccccc3)c2c1 | 118% |
| CCOC(=O)CN(c1sc(C)c(C)c1C(=O)OCC)S(=O)(=O)c1ccc(C)cc1 | 106% |
| COc1ccc(/C=C2/SC(=S)NC2=O)c(OC)c1OC | 65.7% |
| CC(C)(C)OC(=O)N1CCc2c(sc3ncnc(N/N=C/c4ccccc4Br)c23)C1 | 90.4% |
| NC(CSC(c1ccccc1)(c1ccccc1)c1cccc2ccccc12)C(=O)O (stereo not given) | 112% |
| CN(C)CCCOc1ccccc1NC1=C(Cl)C(=O)C(Nc2ccccc2OCCCN(C)C)=C(Cl)C1=O | -77.6% (active) |

| SMILES | growth |
| --- | --- |
| NS(=O)(=O)c1ccc(Br)cc1 | 103% |
| CN(C)CCCOc1ccc(NC2=C(Cl)C(=O)C(Nc3ccc(OCCCN(C)C)cc3)=C(Cl)C2=O)cc1 | -71.7% (active) |
| COc1ccc(-c2n[nH]nc2-c2cc(OC)c3c(c2OC)OCO3)cc1 | 61.7% |
| C=CCn1c(SCC(=O)Nc2ccc(C(=O)/C=C/c3cc(OC)c(OC)c(OC)c3)cc2)nnc1-c1cc(-c2ccc(Cl)cc2)nc2ccccc12 | 97.8% |
| COc1ccc(C2=Cn3c(CCC(=O)c4nc5ccccc5[nH]4)nnc3SC2)cc1 | 102% |
| CCN1CCN(CCC(=O)Nc2cccc(-n3cc(-c4ccncc4)c(-c4ccc(Cl)c(OC)c4)n3)c2)CC1 | -63.6% (active) |
| N#CCc1csc(Cc2ccccc2)n1 | 101% |
| Cc1[nH]c2ccccc2c1/C=N/Nc1ncnc2sc3c(c12)CCN(CC(=O)OC(C)(C)C)C3 | 120% |
| CCCc1cn(CC(=O)Nc2nc3ccccc3s2)nn1 | 101% |
| C/C=C/CSC(C)(C)C(=O)NC | 111% |
| Cc1ccc(Cl)cc1NC(=O)CCl | 82.1% |
| CCOC(=O)c1cc(C(=O)c2ccc(OC)c(OC)c2)n2c1ccc1ccc3cccnc3c12 | 40.1% |
| Cc1c(Cl)cccc1NC(=O)CCCl | 108% |
| Cc1ccc(NCCNCC(C)(C)O)c2c(=O)c3ccc(Cl)cc3sc12 | -71.8% (active) |
| OCC1OC(n2cnc3c(NCc4ccco4)ncnc32)C(O)C1O (stereo not given) | 65.5% |
| NS(=O)(=O)Oc1ccc(NC(=O)C2CCCCCC2)cc1 | 102% |
| COc1cc(-c2nn(-c3ccc(NC(=O)NCCNS(=O)(=O)c4ccc(F)cc4)cc3)cc2-c2ccncc2)ccc1Cl | 24.8% |
| NS(=O)(=O)Oc1ccc2c(ccn2C(=O)C23CC4CC(CC(C4)C2)C3)c1 | 115% |
| COc1ccc(-c2cc(-c3ccc(Cl)cc3)nc(SCCCC(=O)NO)n2)cc1 | -11.8% (active) |
| Nc1cc(Br)c(-c2nn3c(CCC(=O)c4nc5ccccc5[nH]4)nnc3s2)c(Br)c1 | 95.8% |

Tested on: MDA-MB-231 breast
Assay: as above
Settings: 10 µM

| SMILES | growth |
| --- | --- |
| CC(C)N(CCOc1cccc(-c2nc3sccn3c2-c2ccnc(S(C)(=O)=O)n2)c1)C(C)C | 57.8% |
| O=C(CSc1nnc(-c2ccc(Cl)cc2)o1)Nc1ccc(C(=O)/C=C/c2ccc(Cl)cc2)cc1 | 104% |
| CC[C@@H](C(=O)[C@@H](C)[C@@H](O)[C@H](C)[C@@H]1O[C@@H]([C@@H](CC)C(=O)N(CC)CC)CC[C@@H]1C)C1O[C@]2(C=CC(=O)[C@]3(CC[C@@](C)([C@H]4CC[C@](O)(CC)[C@H](C)O4)O3)O2)[C@H](C)C[C@@H]1C (stereo not given in full) | 25.8% |
| COc1ccc(-c2onc(N)c2-c2cc(OC)c3c(c2)OCO3)cc1 | 56.7% |
| CCN(CC)CCOc1cccc2c1C(=O)c1cccc(OCCN(CC)CC)c1C2=O | 42.4% |
| COc1cc(/C=C/c2cc(/C=C/c3ccc(O)c(OC)c3)n(C(=O)Nc3ccc(C)cc3)n2)ccc1O | 19.9% |
| CCOC(=O)c1cc(C(=O)c2ccc(F)cc2F)n2ccccc12 | 79.9% |
| COc1cc2c(cc1NC(=O)C(Cl)Cl)-c1ccc(NC(=O)C(Cl)Cl)cc1C2 | -18% (active) |
| COc1ccc(-c2cc(-c3ccccc3)nc(SCCCC(=O)NO)n2)cc1 | -0.784% (active) |
| O=S(=O)(Oc1ccc(-c2ccc3sccc3c2)cc1)c1ccc(F)cc1 | 108% |
| COc1cc(-c2nn(-c3ccc(NC(=O)NCCCNC(=O)c4ccccc4)cc3)cc2-c2ccncc2)ccc1Cl | 19.1% |
| CN(C)CCCOc1ccc(OCCCN(C)C)c2c1C(=O)c1ccccc1C2=O | -20.5% (active) |
| COc1cccc(C2C(C#N)=C(N)Oc3cc(N)ccc32)c1 (stereo not given) | 48.8% |
| COc1cc(/C=C/c2cc(/C=C/c3ccc(O)c(OC)c3)[nH]c(=O)n2)ccc1O | 54.2% |
| COc1ccc2nc(-c3ccc(Cl)cc3)cc(-c3nnc(SC/C(=N\O)c4ccccc4)n3-c3ccccc3)c2c1 | 86.3% |
| CCOC(=O)CN(c1sc(C)c(C)c1C(=O)OCC)S(=O)(=O)c1ccc(C)cc1 | 72.9% |
| COc1ccc(/C=C2/SC(=S)NC2=O)c(OC)c1OC | 62.7% |
| CC(C)(C)OC(=O)N1CCc2c(sc3ncnc(N/N=C/c4ccccc4Br)c23)C1 | 81.3% |
| NC(CSC(c1ccccc1)(c1ccccc1)c1cccc2ccccc12)C(=O)O (stereo not given) | 96.1% |
| CN(C)CCCOc1ccccc1NC1=C(Cl)C(=O)C(Nc2ccccc2OCCCN(C)C)=C(Cl)C1=O | -71.9% (active) |

| SMILES | growth |
| --- | --- |
| NS(=O)(=O)c1ccc(Br)cc1 | 99.3% |
| CN(C)CCCOc1ccc(NC2=C(Cl)C(=O)C(Nc3ccc(OCCCN(C)C)cc3)=C(Cl)C2=O)cc1 | -80.2% (active) |
| COc1ccc(-c2n[nH]nc2-c2cc(OC)c3c(c2OC)OCO3)cc1 | 32% |
| C=CCn1c(SCC(=O)Nc2ccc(C(=O)/C=C/c3cc(OC)c(OC)c(OC)c3)cc2)nnc1-c1cc(-c2ccc(Cl)cc2)nc2ccccc12 | 75% |
| COc1ccc(C2=Cn3c(CCC(=O)c4nc5ccccc5[nH]4)nnc3SC2)cc1 | 92.2% |
| CCN1CCN(CCC(=O)Nc2cccc(-n3cc(-c4ccncc4)c(-c4ccc(Cl)c(OC)c4)n3)c2)CC1 | 4.87% (active) |
| N#CCc1csc(Cc2ccccc2)n1 | 114% |
| Cc1[nH]c2ccccc2c1/C=N/Nc1ncnc2sc3c(c12)CCN(CC(=O)OC(C)(C)C)C3 | 84.5% |
| CCCc1cn(CC(=O)Nc2nc3ccccc3s2)nn1 | 98.9% |
| C/C=C/CSC(C)(C)C(=O)NC | 120% |
| Cc1ccc(Cl)cc1NC(=O)CCl | 98.5% |
| CCOC(=O)c1cc(C(=O)c2ccc(OC)c(OC)c2)n2c1ccc1ccc3cccnc3c12 | 45.2% |
| Cc1c(Cl)cccc1NC(=O)CCCl | 121% |
| Cc1ccc(NCCNCC(C)(C)O)c2c(=O)c3ccc(Cl)cc3sc12 | -36.9% (active) |
| OCC1OC(n2cnc3c(NCc4ccco4)ncnc32)C(O)C1O (stereo not given) | -5.65% (active) |
| NS(=O)(=O)Oc1ccc(NC(=O)C2CCCCCC2)cc1 | 103% |
| COc1cc(-c2nn(-c3ccc(NC(=O)NCCNS(=O)(=O)c4ccc(F)cc4)cc3)cc2-c2ccncc2)ccc1Cl | -30.7% (active) |
| NS(=O)(=O)Oc1ccc2c(ccn2C(=O)C23CC4CC(CC(C4)C2)C3)c1 | 102% |
| COc1ccc(-c2cc(-c3ccc(Cl)cc3)nc(SCCCC(=O)NO)n2)cc1 | 1.61% (active) |
| Nc1cc(Br)c(-c2nn3c(CCC(=O)c4nc5ccccc5[nH]4)nnc3s2)c(Br)c1 | 99% |
